Results on 23 molecules are retold here after PubChem BioAssay (NCATS).

Results filed as inconclusive are left out. Values without a mark were called inactive. Active and inactive are the calls of the source. Calls come from the whole dose curve; as a rule, active = well fitted inhibition curve with a large enough effect; inconclusive = small, poorly fitted or top-dose-only effect; inactive = flat fitted curve, though single readings scatter.
% is set by controls: 0 for no effect and ±100 for the full control effect.

Calcium and integrin-binding protein 1 (Homo sapiens), sequence (Q99828 whole entry, looked up): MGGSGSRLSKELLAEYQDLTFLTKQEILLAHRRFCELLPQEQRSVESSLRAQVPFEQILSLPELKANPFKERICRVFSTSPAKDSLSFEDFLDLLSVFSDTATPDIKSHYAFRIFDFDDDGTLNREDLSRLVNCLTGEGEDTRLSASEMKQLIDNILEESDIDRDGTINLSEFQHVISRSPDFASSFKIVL

This experiment addresses Calcium and integrin-binding protein 1 (Homo sapiens) (UniProt Q99828). Briefly: Primary qHTS for Identification of Calcium Integrin Binding Protein 1 (CIB1) Competitor (AID 1508620).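 Note: GST tagged CIB1 binding a fluorescein labelled alphaIIb integrin peptide tracer; top concentration of the series differs between compounds.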 Conditions: CIB1-GST / FITC-alphaIIb peptide fluorescence polarization; series mostly up to 114 µM; activity change, negative = inhibition: at the top concentration. Summed up: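 Fluorescence polarization competition: CIB1-GST (1 uM final) preincubated with compound 15 min at room temperature, then FITC-labeled alphaIIb peptide (100 nM final) added for another 15 min. Polarization read at Ex 480/Em 540.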
(In general: In qHTS, concentration-response curves come from the screen itself.)
With `O=C(O)CN1C(=O)N/C(=C\c2cccn2-c2ccc(P(=O)(O)O)cc2)C1=O`, the “activity change, negative = inhibition” value was -3.35%.

On to `COc1ccc(S(=O)(=O)N2CCN(S(=O)(=O)c3ccc(OC)cc3)CC2)cc1`, for which the “activity change, negative = inhibition” value was -0.0373%.

For `CCc1nn2c(=O)cc(N3C(C)CNCC3C)nc2s1` (stereo not drawn), the “activity change, negative = inhibition” value was 0.291%.

On to `O=[S+]([O-])(c1ccc2c(c1)OCCO2)N1CCN([S+](=O)([O-])c2ccc(F)cc2Cl)CC1`, for which the “activity change, negative = inhibition” value is 0.718%.

For the molecule `Cc1cc(C)nc(NC(=S)N2CCN(c3cccc(S(C)(=O)=O)c3)CC2)c1`, the “activity change, negative = inhibition” value is -3.91%.

As for `CC(=O)Nc1sc2c(c1-c1cc3ccccc3o1)CCNC2`, the “activity change, negative = inhibition” value is 19%.

As to `COc1ccc(-c2csc3ncnc(Sc4nnnn4C)c23)cc1`, the “activity change, negative = inhibition” value was -1.35%.

Consider `N#Cc1cccc(S(=O)(=O)N2CCN(S(=O)(=O)c3ccc4c(c3)OCCO4)CC2)c1`, for which the “activity change, negative = inhibition” value is -4.35%.

Turning to `Cc1cc(-c2ccccc2)n2ncc(C(=O)Nc3ccc(Cl)c(Cl)c3)c2n1`, the “activity change, negative = inhibition” value is 3.28%.

For the molecule `COC(=O)c1ccc(Nc2nc(-c3ccncc3)nc3ccccc23)cc1OC`, the “activity change, negative = inhibition” value is 1.55%.

`O=C(CSc1ccccc1)Nc1nnc(COc2ccc(Cl)cc2)s1`: the “activity change, negative = inhibition” value is 4.63%.

Take `Cc1cc(C)nc(NC(=S)N2CCN(c3nccs3)CC2)c1`: the Potency result was “inactive”.

On to `O=C(O)c1ccc(CSc2nnc(-c3ccc([S+](=O)([O-])N4CCCC4)cc3)n2-c2ccccc2)cc1`, for which the “activity change, negative = inhibition” value was -2.77%.

Turning to `CCOC(=O)c1ccc(-c2ccc3ncnc(NCCc4cnc[nH]4)c3c2)o1`, the “activity change, negative = inhibition” value is 5.47%.

As to `O=c1c2ccc([N+](=O)[O-])cc2nc2sc(Nc3ccc4c(c3)CCC4)nn12`, the “activity change, negative = inhibition” value is 3.39%.

For `Nc1ccc(S(=O)(=O)N2CCN(S(=O)(=O)c3c(F)cccc3F)CC2)cc1`, the “activity change, negative = inhibition” value was -1.2%.

Take `CC(=O)C1CCN(c2ncc(-c3cccc(N(C)C)c3)s2)CC1`: the “activity change, negative = inhibition” value was -3.96%.

Regarding `Cc1ccc(OCCn2c(CCNC(=O)COc3ccccc3Br)nc3ccccc32)cc1`, the “activity change, negative = inhibition” value is 43.2%.

`NC(=O)C1CCN(c2nc(-c3ccc4occc(=O)c4c3)cs2)CC1`: the “activity change, negative = inhibition” value is 0.515%.

For `O=C1c2ccccc2C(=O)N1c1ccc2ccccc2n1`, the “activity change, negative = inhibition” value was 1.41%.

As for `Nc1cc(NC(=O)Nc2nnc(-c3ccncc3)s2)ccc1Cl`, the “activity change, negative = inhibition” value was -5.78%.

For `O=C(Nc1cncc(O)c1)c1cccs1`, the “activity change, negative = inhibition” value is -0.677%.

Take `CC1(C)CC2CC(C)(CN2S(=O)(=O)c2ccc(C(=O)Nc3ccc(Cl)cc3)cc2)C1` (stereo not drawn): the “activity change, negative = inhibition” value is 8.09%.
